Where “and” joins values, the source holds several entries; their conditions need not be identical. Equal entries are not always repeated. Results filed as inconclusive are left out. Calls of active or inactive are those of the source. Calls follow the shape of the dose curve; as a rule, active = well fitted cell-killing curve with a large enough effect in the repeat runs; inconclusive = weak or mixed curves, or effect the other way; inactive = no such curve, though single readings can be large or run the other way.
Potency is read from the fitted curve at half-maximal effect.

This test can be described thus: Caspase-3/7 induction in CHO-K1 cells by small molecules, qHTS cell viability counter screen (AID 1346979). Also: nearly all actives have a fitted effect of over 35% in size. To be noted: CellTiter-Fluor fluorescence, 17 h; series mostly up to 92.4 µM. The text has this: National Center for Advancing Translational Sciences [NCATS]
NIH Chemical Genomics Center [NCGC]
U.S. Environmental Protection Agency [EPA]
National Institutes of Environmental Health Sciences [NIEHS]
National Toxicology Program [NTP]
U.S. Food and Drug Administration [FDA]
Apoptosis is a process of programmed cell death and plays a central role in the development of multicellular organisms. It is a highly regulated process and induces cell death by activating caspases, which are the members of cysteine aspartic acid-specific protease (caspase) family. Caspases involved in apoptosis are classified by their mechanism of action as initiator caspases (caspase-2, -8, -9 and -10) and executioner caspases (caspase-3, -6, and -7). Inhibition of apoptosis results in number of cancers, autoimmune diseases, inflammatory diseases and viral infection. To identify small molecule compounds that induce apoptosis, a homogeneous, luminescent Caspase-Glo 3/7 assay was used. Wild type CHO-K1 cells were used to screen Tox21 libraries for identifying caspase-3/7 activity inducers. Also cytotoxicity of the compounds was tested in parallel by measuring the cell viability using CellTiter-Fluor assay system in the same wells.
Tox21 Assay Protocol Summary:
CHO-K1 cells were dispensed at 1,500 per well in 5uL of culture medium into white solid bottom 1536-well plates (Corning Life Sciences, Corning, NY) using a Multidrop Combi (Thermo Scientific, Waltham, MA) dispenser. The assay plates were incubated at 37 C and 5% CO2 for 5hr, and then 23nL of compounds dissolved in DMSO and positive control were transferred using a Pintool station (Wako, San Diego, CA). The assay plates were incubated at 37C and 5% CO2 for 17hr. For cytotoxicity read, after 16hr incubation at 37C, 1uL CellTiter-Fluor reagent (Promega Corporation, Madison, WI) was added to each well of the assay plates using Flying Reagent Dispenser (FRD, Aurora Discovery, San Diego, CA). After 1hr incubation at 37C and 5% CO2, the fluorescence signal was quantified using a ViewLux plate reader (PerkinElmer, Shelton, CT).
In general terms: In qHTS, concentration-response curves come from the screen itself.
Consider `CC(C)(C)CC(C)(C)c1ccc(OCCOCC[N+](C)(C)Cc2ccccc2)cc1`, for which the Potency is 61.1 µM (active).

With `C[C@H](CCC(=O)O)[C@H]1CC[C@H]2[C@@H]3CC[C@@H]4C[C@H](O)CC[C@]4(C)[C@H]3CC[C@]12C`, the Potency was 48.4 µM (active).

With `Nc1cc(C(F)(F)F)ccc1S`, the Potency was 26.6 µM (active).

As for `CC(C)(C)CC(C)(C)c1ccc(O)c(Cc2ccc(Cl)cc2Cl)c1`, the Potency was 18.8 µM (active).

Take `O=c1[nH]sc2ccccc12`: the Potency was 19.3 µM (active).

As to `Cc1onc(-c2ccccc2Cl)c1C(=O)N[C@@H]1C(=O)N2[C@@H]1SC(C)(C)[C@@H]2C(=O)O`, the Potency result is “inactive”.

In the case of `[O-][n+]1ccccc1SSc1cccc[n+]1[O-]`, the Potency was 0.073 µM (active).

As for `CCOC(=O)O[C@]1(C(=O)OCCl)CC[C@H]2[C@@H]3CCC4=CC(=O)C=C[C@]4(C)[C@H]3[C@@H](O)C[C@@]21C`, the Potency result was “inactive”.

As for `[Cl][Bi]([Cl])([c]1ccccc1)([c]1ccccc1)[c]1ccccc1`, the Potency is 3.05 µM (active).

For the compound `CC[C@H]1O[C@]2(CC[C@@H]1C)C[C@@H]1C[C@@H](C/C=C(\C)C[C@@H](C)/C=C/C=C3\CO[C@@H]4[C@H](O)C(C)=C[C@@H](C(=O)O1)[C@]34O)O2`, the Potency was 17.1 µM (active).

With `CC(=O)OCC(C)OC(C)=O` (stereo not given), the Potency result was “inactive”.

For `Clc1ccccc1C(c1ccccc1)(c1ccccc1)n1ccnc1`, the Potency is 8.63 µM (active) and 7.5 µM (active).

For the compound `C/C=C(\C)C(=O)OCc1ccccc1`, the Potency result was “inactive”.

Take `CCCCC(CC)CN=C(N)NC(N)=NCCCCCCN=C(N)NC(N)=NCC(CC)CCCC` (stereo not given): the Potency is 16.8 µM (active).

For `CCN(CC)CCNC(=O)c1c(C)[nH]c(/C=C2\C(=O)Nc3ccc(F)cc32)c1C`, the Potency is 13.3 µM (active).

For the compound `CCCCCCCCCCCCCCCS(=O)(=O)Oc1ccccc1`, the Potency result was “inactive”.

With `COc1ccc(CN2CCN(C(c3ccc(F)cc3)c3ccc(F)cc3)CC2)c(OC)c1OC`, the Potency was 26.6 µM (active).

With `CS(=O)(=O)CCNCc1ccc(-c2ccc3ncnc(Nc4ccc(OCc5cccc(F)c5)c(Cl)c4)c3c2)o1`, the Potency was 23.7 µM (active).

`O=c1cc(-c2ccc(O)cc2)oc2cc(O)cc(O)c12`: the Potency was 55.2 µM (active) and 43.3 µM (active).

On to `O=C1c2ccccc2Cc2ccccc21`, for which the Potency was 30.9 µM (active).

Turning to `O=C1C=CC(=O)N1c1ccc(Cc2ccc(N3C(=O)C=CC3=O)cc2)cc1`, the Potency is 6.11 µM (active).

Turning to `C/C=C1/C(=O)C[C@H]2[C@@H]3CCC4=CC(=O)CC[C@]4(C)[C@H]3CC[C@]12C`, the Potency was 60.9 µM (active).

`O=C(N/N=C/c1ccccc1O)c1ccncc1`: the Potency is 7.5 µM (active).

As for `[Cl][Au]([Cl])[Cl]`, the Potency is 24.3 µM (active).

With `CCCN(CCC)c1c([N+](=O)[O-])cc(C(F)(F)F)c(N)c1[N+](=O)[O-]`, the Potency was 43.1 µM (active).

For `Cc1nc(-c2ccc3c(c2)CCN(CCC2CCC(NC(=O)/C=C/c4ccc(F)cc4)CC2)CC3)no1` (stereo not given), the Potency was 6.87 µM (active).

For the compound `CCCCCCCCCCn1cc[n+](CCCCCCCCCC)c1C`, the Potency was 6.87 µM (active).

For the compound `NNc1nc(-c2ccc(N)cc2)cs1`, the Potency is 48.6 µM (active).

Turning to `CC[C@H](c1ccc(O)cc1)[C@@H](CC)c1ccc(O)cc1`, the Potency is 68.6 µM (active).

Consider `CNCc1cc(F)ccc1Oc1ccc(Cl)c(Cl)c1`, for which the Potency is 61.1 µM (active).

For `CC(C)(C)C(=O)OCOC(=O)[C@@H]1N2C(=O)[C@@H](NC(=O)[C@H](N)c3ccccc3)[C@H]2SC1(C)C`, the Potency entry was “inactive”.

Take `CCC(C)(C)C1CCCCC1OC(C)=O` (stereo not given): the Potency entry was “inactive”.

For the compound `O=[N+]([O-])c1cc(Cl)c(Cl)c(Cl)c1Cl`, the Potency was 60.9 µM (active).

As to `ON=C1CCCC1`, the Potency result is “inactive”.

Consider `CCCN(CCC)C(=O)C(CCC(=O)OCCCN1CCN(CCOC(=O)Cc2c(C)n(C(=O)c3ccc(Cl)cc3)c3ccc(OC)cc23)CC1)NC(=O)c1ccccc1` (stereo not given), for which the Potency was 26.6 µM (active).

For the compound `CCCCN1CCCC[C@H]1C(=O)Nc1c(C)cccc1C`, the Potency entry is “inactive”.

For `O=C(Nc1cccc(C(F)(F)F)c1)c1cc(Br)cc(Br)c1O`, the Potency was 6.86 µM (active).

On to `CCN(C(=O)c1cc(C)cc(OC[C@H](C)Nc2ccncc2)c1)C(C)C`, for which the Potency entry was “inactive”.

Take `NC(=O)NS(=O)(=O)c1ccc(N)cc1`: the Potency result is “inactive”.

As for `Cc1cc(CCN2CCN(c3nsc4ccccc34)CC2)cc2c1NC(=O)CC2(C)C`, the Potency is 24.3 µM (active).

These data come from PubChem BioAssay (Tox21).
